Screens as filed in PubChem BioAssay.
Rows were chosen to be rich in hits. Some 7.3% of all compounds tested hit in one or more screens of this group.
uPA surface inh – qHTS for Inhibitors of Cell Surface uPA Generation; Potency, µM (highest dose often 38.3 µM), without a hit: at the highest dose activity change, negative = inhibition, hits mostly inhibitors; AID 540303, 2011; cell surface uPA generation assay, qHTS; 0.31% of 330,000 active; active = well fitted inhibition curve with a large enough effect; inconclusive = small, poorly fitted or top-dose-only effect; inactive = no such curve, though single readings can be large or run the other way; tested in mouse RAW 264.7 cells; also: % is scaled to controls: 0 for no effect and ±100 for the full control effect; nearly all actives have a fitted effect of over 55% in size
ELG1 genotox – qHTS screen for small molecules that induce genotoxicity in human embryonic kidney (HEK293T) cells expressing luciferase-tagged ELG1; 1.3% of 330,000 active; Potency, µM (top dose mostly 46 µM), for the others: at the highest dose activity change, positive = activation, most hits filed as activators; HEK293T ELG1-luciferase reporter, luminescence, 16 h; also: % of control where 0% means no effect; nearly all actives have a fitted effect of over 60% in size
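Cells (2,000/well) expressing the ELG1-luciferase fusion are dosed by pin tool and kept 16 hr at 37 °C, 5% CO2. Signal comes from ONE-Glo luciferase reagent after 30 min at room temperature.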
NPC1 promoter act – qHTS Assay for NPC1 Promoter Activators | Huh7 NPC1 promoter luciferase reporter, 24 h | Potency, µM (titrated, usually from 9.22 µM), for inactives: at the highest dose activation, most hits filed as activators | 2.4% of 320,000 active; also: % of control where 0% means no effect; nearly all actives have a fitted effect of over 60% in size
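Stably transfected Huh7 (NPC1 promoter→luciferase), 1500 cells/well in Opti-MEM + 10% FBS, 2 h settle, then compound 24 h at 37 °C. Luminescence after 10 min with Amplite reagent.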
Rab9 prom act – qHTS Assay for Rab9 Promoter Activators | Huh7 Rab9 promoter-luciferase reporter, luminescence, 24 h | Potency, µM (top dose mostly 9.22 µM), for the others: top-dose activation, negative = inhibition, most hits filed as activators | 2.8% of 320,000 active | AID 485297, 2010; also: % of control where 0% means no effect; nearly all actives have a fitted effect of over 60% in size
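Promoter activation is measured as luciferase luminescence in Huh7 cells stably transfected with a Rab9 promoter–luciferase construct, following 24 h compound exposure at 37 °C and 10 min reagent incubation at ambient temperature.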
FLuc counter – qHTS profiling assay for firefly luciferase inhibitor/activator using purifed enzyme and Km concentrations of substrates (counterscreen for miR-21 project); purified FLuc, Km substrates, luminescence inhibition; Luciferin 4-monooxygenase (Photinus pyralis), P08659; Potency, µM (top dose mostly 57.5 µM), for inactives: top-dose activity change, negative = inhibition, most hits filed as inhibitors; AID 588342, 2011; 6.9% of 360,000 active;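 also: plate controls were vehicle for no effect and reference inhibitor for full effect; nearly all actives have a fitted effect of over 55% in size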
Target sequence (P08659 whole entry, looked up): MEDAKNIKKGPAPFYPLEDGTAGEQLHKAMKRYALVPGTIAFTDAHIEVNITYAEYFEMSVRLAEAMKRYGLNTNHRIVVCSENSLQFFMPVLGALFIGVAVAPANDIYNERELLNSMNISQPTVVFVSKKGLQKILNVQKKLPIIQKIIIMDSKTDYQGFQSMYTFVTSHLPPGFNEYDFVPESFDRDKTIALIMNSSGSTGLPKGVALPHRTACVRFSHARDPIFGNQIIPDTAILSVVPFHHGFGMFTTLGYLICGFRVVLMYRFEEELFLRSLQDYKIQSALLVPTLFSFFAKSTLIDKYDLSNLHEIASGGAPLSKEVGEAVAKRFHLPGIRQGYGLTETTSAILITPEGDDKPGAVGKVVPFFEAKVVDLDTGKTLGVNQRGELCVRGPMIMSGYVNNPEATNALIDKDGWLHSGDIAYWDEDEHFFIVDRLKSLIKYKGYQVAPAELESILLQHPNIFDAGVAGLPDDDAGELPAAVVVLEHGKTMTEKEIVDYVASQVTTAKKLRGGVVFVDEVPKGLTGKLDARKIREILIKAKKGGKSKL
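Purified P. pyralis luciferase, 10 nM final, with Km-level 10 uM D-luciferin and 10 uM ATP in 50 mM Tris acetate pH 7.5, 10 mM Mg acetate, 0.01% Tween-20, 0.05% BSA; 6-point qHTS titration about 60 µM downward; luminescence read.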
SMN2 splice up – qHTS Assay for Enhancers of SMN2 Splice Variant Expression; Potency, µM (doses to about 46.1 µM), for inactives: top-dose activity change, positive = activation, actives largely listed as activators; 2.8% of 210,000 active; HEK293 SMN2-luciferase splicing reporter, luminescence, 30-36 h; also: % of control where 0% means no effect; nearly all actives have a fitted effect of over 55% in size
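qHTS luciferase splicing reporter: luminescence rises when SMN2 exon 7 is included in transfected HEK293 cells. Compound exposure lasted 30-36 h at 37C, with 4.5 mM final sodium butyrate as control, followed by a ONE-Glo read.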
Active calls of the source: *; ? = inconclusive; . = not tested or not shown. Unless noted, calls follow the shape of the dose curve; as a rule, active = well fitted curve in the direction sought with a large enough effect; inconclusive = small, poorly fitted or top-dose-only effect, or another doubt; inactive = no such curve, though single readings can be large; an effect the other way counts as inactive or inconclusive. Potency is read from the fitted curve at half-maximal effect.

SMILES	uPA surface inh	ELG1 genotox	NPC1 promoter act	Rab9 prom act	FLuc counter	SMN2 splice up
CCCc1ccc(-c2ccc(C(=O)O)cc2)nc1	?	?	?	0.398µM*	1.51µM*	2.51µM*
CC(C)C[C@@H](CSc1ccccc1)N1CCN(CC(C)C)CCC1=O	0.3%	?	?	?	15.1µM*	.
Clc1ccc(C2=NN(c3ccccc3)C(c3ccco3)C2)cc1 (configuration not stated)	-1.2%	-1.0%	7.8%	-4.6%	?	.
O=C1CCC(/C=C/c2ccccc2)=NN1	-4.7%	16.2%	-14.6%	8.8%	-13.1%	11.4%
O=C(Nc1cc(S(=O)(=O)N2CCOCC2)ccc1Cl)c1cc2ccccc2o1	-2.4%	-1.5%	-6.2%	1.9%	.	.
CCOc1ccccc1CNC(=O)CCCN1C(=O)c2cccnc2Oc2ccc(Cl)cc21	.	.	.	.	-11.7%	.
COc1ccc(S(=O)(=O)Nc2cc(C)ccn2)cc1	-0.5%	0.4%	-7.3%	-1.4%	5.6%	16.5%
COc1ccc(NC(=O)C/C(C)=N/NC(=O)c2ccco2)c([N+](=O)[O-])c1	-3.3%	-15.0%	0.2%	-2.2%	-2.8%	.
C=CCNC(=S)NC(=O)c1oc2ccccc2c1C	0.5%	?	?	3.98µM*	9.53µM*	?
COc1cc(OC)c(NC(=O)C(C)n2nc(-c3ccc(C)c(C)c3)ccc2=O)cc1Cl (configuration not stated)	.	.	.	.	-14.2%	.
COc1ccc(NC(=O)C(NS(=O)(=O)c2cccc3nsnc23)C(C)C)cc1 (configuration not stated)	.	.	.	.	2.1%	-6.9%
CC(C)c1ccc(O)c(C(=O)c2cnn(-c3ccccc3)c2)c1	8.0%	.	.	.	.	.
COc1ccc(C(=O)/C=C2/C(=O)Nc3ccccc32)c(OC)c1	-18.6%	-4.7%	0.9%	0.5%	8.49µM*	.
Cc1ccc(CNC(=O)c2ccc(N3Cc4ccccc4Oc4ncccc43)s2)cc1	.	.	.	.	-11.1%	1.7%
CN(c1ccccc1)S(=O)(=O)c1ccc(Cl)c(C(=O)Nc2nc3ccccc3[nH]2)c1	-12.1%	-13.2%	-0.7%	-1.3%	0.0%	-50.1%
COCCn1c(-c2cc(OC)c(OC)c(OC)c2)nc2oc3ccccc3c(=O)c2c1=O	-10.7%	-8.6%	-0.8%	2.0%	-0.4%	14.1µM*
CCOc1ccccc1NC(=O)c1ccc2c(Cl)c3c(nc2c1)CCCC3	.	.	.	.	2.69µM*	-2.1%
CCN(CC)C(=O)c1cc2sc3ccccc3c2s1	-2.4%	?	2.82µM*	3.16µM*	9.53µM*	25.1%
O=C(NCc1ccco1)c1cc(-c2ccc3c(c2)OCO3)on1	.	?	2.51µM*	3.98µM*	?	?
Cc1cccc2sc(NNC(=O)c3ccc(S(=O)(=O)N4CCCC(C)C4)cc3)nc12 (configuration not stated)	8.91µM*	-3.5%	-8.3%	-23.5%	-6.0%	-78.4%
O=S1(=O)N=C(Nc2nc3c(s2)CCCC3)c2ccccc21	-8.5%	?	2.51µM*	1.41µM*	0.849µM*	3.98µM*
Cc1cccc(-c2noc(-c3ccccc3OCC(=O)Nc3ccc([N+](=O)[O-])cc3)n2)c1	.	.	.	.	-9.4%	.
Cc1ccc(C(=O)COC(=O)c2cccc(O)c2)s1	?	1.5%	14.9%	3.6%	0.426µM*	.
CCCCNC(=O)c1cccc(NC(=O)c2nsc3ccccc23)c1	.	.	.	.	4.78µM*	.
COc1ccc(Cn2c(SCC#N)nc3ccc(N4CCOCC4)cc3c2=O)cc1	-21.0%	?	3.55µM*	3.55µM*	?	?
C/C(=N/OC(=O)c1ccc(Cl)cc1Cl)c1oc(C)nc1C	8.0%	-1.1%	-3.4%	7.1%	7.57µM*	.
COc1ccc(C2CC(=O)c3cc(-c4nc(-c5ccc(C)cc5)cs4)c(=O)[nH]c3C2)cc1 (configuration not stated)	.	.	.	.	5.7%	-12.0%
N=c1c2cn[nH]c2nc(SCC(=O)c2ccc(Br)cc2)n1-c1ccc(Br)cc1	1.3%	0.1%	-0.2%	-0.6%	-0.7%	-3.0%
